Out of some 5,500 compounds screened, about 2,000 (36%) were called active. About 18% were inconclusive and are not listed. Rule as the data show it: active = normalized growth mostly below about 0.91 (no sharp cut-off); inconclusive = no clear call, values can overlap the other calls; inactive = mostly above about 0.92. This is one part of the list.
Test: chemical genetic growth profiling, strain panel (AID 1159580);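 also: tested at 20 µM; growth read once vehicle control cultures reached saturation at 30 °C; 1 = growth at the plate median or of vehicle wells; lower values mean less growth of the strain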
Conditions: S. cerevisiae deletion strains, growth OD
[1] = locus YAL013W, strain DEP1, hits give low values
[2] = locus YAL040C, strain CLN3, hits give low values
[3] = locus YCL061C, strain MRC1 (second series), hits give low values
[4] = locus YDR150W, strain NUM1, hits give low values
[5] = locus YDR363W, strain ESC2, hits give low values
[6] = locus YER002W, strain NOP16, hits give low values
[7] = locus YGR078C, strain PAC10, hits give low values
[8] = locus YNL175C, strain NOP13, hits give low values
[9] = locus YNL197C, strain WHI3, hits give low values
[10] = locus YNL224C, strain SQS1, hits give low values
[11] = locus YOR083W, strain WHI5 (second series), hits give low values

Measured: normalized growth

CNC[C@H](O)c1ccc(O)c(O)c1
inactive: [1] 1.01 | [2] 1.04 | [3] 1 | [4] 1 | [5] 0.993 | [6] 1.01 | [7] 1.02 | locus YJR075W, strain HOC1, hits give low values 1 | [8] 1.01 | [9] 1.01 | [10] 1.01 | locus YNL322C, strain KRE1, hits give low values 0.997 | [11] 1.02 | locus YPL241C, strain CIN2, hits give low values 1

CC(C)NC[C@H](O)c1ccc(O)c(O)c1
inactive: [1] 1.01 | [2] 0.998 | [3] 1 | [4] 0.99 | [5] 1 | [6] 1 | [7] 1.01 | [8] 1.02 | [9] 1.01 | [10] 1.01 | [11] 1 | locus YPL055C, strain LGE1, hits give low values 0.97
